For test [1], the system named is RIVA. Nature of the test: growth inhibition by drug alone (1 - RLU/untreated control) (fraction); higher = stronger inhibition. Conditions: 177Lu-lilotomab satetraxetan 0 ug/ml. A digest of the protocol: (§1)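 With or without 18 h pretreatment by a radiolabelled anti-CD37 antibody conjugate (~600 MBq/mg; 0.5 µg/ml RIVA, 1 µg/ml U-2932), RIVA and U-2932 cells were washed and plated at 3,000 cells/well. Pre-printed compound doses were 10/100 nM for RIVA and 10/1,000 nM for U-2932. Growth inhibition uses RealTime-Glo RLU relative to the untreated no-drug wells. The calculation is 1 − RLU/mean of 48 such wells per plate, with reads daily from day 3 after 1 h at 37°C.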

For test [2], the system named is U-2932. Nature of the test: growth inhibition by drug plus 177Lu-lilotomab satetraxetan (1 - RLU/untreated control) (fraction); higher = stronger inhibition. Conditions: 177Lu-lilotomab satetraxetan 1 ug/ml. A digest of the protocol: as §1
In test [3] the test system is RIVA. Described as above. Conditions: 177Lu-lilotomab satetraxetan 0.5 ug/ml. The gist of the method: as §1

Take `CC(C)C[C@H](NC(=O)[C@@H](O)[C@H](N)Cc1ccccc1)C(=O)O` [Ubenimex (Bestatin)]: the “growth inhibition by drug alone” value in test [1] (10 nM, time (day): 3) was 0.135; in test [1] (10 nM, time (day): 4), 0.0658; in test [1] (10 nM, time (day): 5) it was -0.0244; in test [1] (10 nM, time (day): 6), -0.181; in test [1] (100 nM, time (day): 3), 0.0407; in test [1] (100 nM, time (day): 4), 0.0221. The “growth inhibition by drug alone” value in test [1] (100 nM, time (day): 5) is 0.00426; in test [1] (100 nM, time (day): 6) it was -0.114. Besides, the “growth inhibition by drug plus 177Lu-lilotomab satetraxetan” value was 0.0135 in test [2] (10 nM, time (day): 3); 0.0451 in test [2] (10 nM, time (day): 4); 0.0835 in test [2] (10 nM, time (day): 5); 0.192 in test [2] (10 nM, time (day): 6); -0.112 in test [2] (1000 nM, time (day): 3); -0.0121 in test [2] (1000 nM, time (day): 4). Moreover, the “growth inhibition by drug plus 177Lu-lilotomab satetraxetan” value is -0.00508 in test [2] (1000 nM, time (day): 5); 0.0506 in test [2] (1000 nM, time (day): 6); 0.428 in test [3] (10 nM, time (day): 3); 0.535 in test [3] (10 nM, time (day): 4); 0.552 in test [3] (10 nM, time (day): 5); 0.573 in test [3] (10 nM, time (day): 6). Moreover, the “growth inhibition by drug plus 177Lu-lilotomab satetraxetan” value in test [3] (100 nM, time (day): 3) came out at 0.504; in test [3] (100 nM, time (day): 4) it was 0.54; in test [3] (100 nM, time (day): 5), 0.554; in test [3] (100 nM, time (day): 6), 0.541.
As for `C=CC(=O)Nc1cccc(Oc2nc(Nc3ccc(N4CCN(C)CC4)cc3OC)ncc2Cl)c1`, the “growth inhibition by drug plus 177Lu-lilotomab satetraxetan” value in test [2] (10 nM, time (day): 3) was -0.102; in test [2] (10 nM, time (day): 4) it was -0.073; in test [2] (10 nM, time (day): 5), -0.0211; in test [2] (10 nM, time (day): 6), 0.138; in test [2] (1000 nM, time (day): 3) it was 0.163; in test [2] (1000 nM, time (day): 4) it was 0.104. The “growth inhibition by drug plus 177Lu-lilotomab satetraxetan” value in test [2] (1000 nM, time (day): 5) is 0.0972; in test [2] (1000 nM, time (day): 6), 0.216; in test [3] (10 nM, time (day): 3) it was 0.397; in test [3] (10 nM, time (day): 4), 0.494; in test [3] (10 nM, time (day): 5), 0.517; in test [3] (10 nM, time (day): 6), 0.516. Moreover, the “growth inhibition by drug plus 177Lu-lilotomab satetraxetan” value in test [3] (100 nM, time (day): 3) amounted to 0.215; in test [3] (100 nM, time (day): 4) it was 0.265; in test [3] (100 nM, time (day): 5), 0.299; in test [3] (100 nM, time (day): 6), 0.321.
Take `COc1cc2ncnc(-n3nc(-c4ccccn4)nc3N)c2cc1OC`: the “growth inhibition by drug alone” value in test [1] (10 nM, time (day): 3) was -0.00526; in test [1] (10 nM, time (day): 4), 0.0304; in test [1] (10 nM, time (day): 5), -0.00529; in test [1] (10 nM, time (day): 6) it was -0.18; in test [1] (100 nM, time (day): 3), -0.0276; in test [1] (100 nM, time (day): 4) it was -0.0495. Further, the “growth inhibition by drug alone” value in test [1] (100 nM, time (day): 5) is -0.074; in test [1] (100 nM, time (day): 6) it was -0.143. The “growth inhibition by drug plus 177Lu-lilotomab satetraxetan” value in test [2] (10 nM, time (day): 3) was 0.0575; in test [2] (10 nM, time (day): 4), 0.105; in test [2] (10 nM, time (day): 5) it was 0.1; in test [2] (10 nM, time (day): 6), 0.113; in test [2] (1000 nM, time (day): 3) it was -0.00115; in test [2] (1000 nM, time (day): 4), 0.0649. In addition, the “growth inhibition by drug plus 177Lu-lilotomab satetraxetan” value in test [2] (1000 nM, time (day): 5) was 0.0622; in test [2] (1000 nM, time (day): 6), 0.0772; in test [3] (10 nM, time (day): 3) it was 0.485; in test [3] (10 nM, time (day): 4), 0.573; in test [3] (10 nM, time (day): 5), 0.58; in test [3] (10 nM, time (day): 6), 0.588. Besides, the “growth inhibition by drug plus 177Lu-lilotomab satetraxetan” value in test [3] (100 nM, time (day): 3) came to 0.535; in test [3] (100 nM, time (day): 4) it was 0.578; in test [3] (100 nM, time (day): 5), 0.579; in test [3] (100 nM, time (day): 6), 0.559.
Regarding `Cc1nnc(C(C)C)n1C1C[C@H]2CC[C@@H](C1)N2CC[C@H](NC(=O)C1CCC(F)(F)CC1)c1ccccc1` (stereo in doubt) [Maraviroc], the “growth inhibition by drug alone” value in test [1] (10 nM, time (day): 3) was 0.071; in test [1] (10 nM, time (day): 4) it was 0.0921; in test [1] (10 nM, time (day): 5) it was 0.049; in test [1] (10 nM, time (day): 6), -0.0807; in test [1] (100 nM, time (day): 3), 0.1; in test [1] (100 nM, time (day): 4), 0.0864. Further, the “growth inhibition by drug alone” value in test [1] (100 nM, time (day): 5) was 0.0269; in test [1] (100 nM, time (day): 6) it was -0.0532. Also, the “growth inhibition by drug plus 177Lu-lilotomab satetraxetan” value in test [2] (10 nM, time (day): 3) came to 0.128; in test [2] (10 nM, time (day): 4), 0.146; in test [2] (10 nM, time (day): 5), 0.143; in test [2] (10 nM, time (day): 6), 0.239; in test [2] (1000 nM, time (day): 3) it was 0.0251; in test [2] (1000 nM, time (day): 4) it was 0.112. The “growth inhibition by drug plus 177Lu-lilotomab satetraxetan” value in test [2] (1000 nM, time (day): 5) turned out to be 0.105; in test [2] (1000 nM, time (day): 6), 0.201; in test [3] (10 nM, time (day): 3), 0.542; in test [3] (10 nM, time (day): 4), 0.609; in test [3] (10 nM, time (day): 5) it was 0.618; in test [3] (10 nM, time (day): 6), 0.645. Further, the “growth inhibition by drug plus 177Lu-lilotomab satetraxetan” value in test [3] (100 nM, time (day): 3) turned out to be 0.545; in test [3] (100 nM, time (day): 4) it was 0.593; in test [3] (100 nM, time (day): 5), 0.587; in test [3] (100 nM, time (day): 6), 0.584.

The values above are taken from the supplement of paper PMC6897291.
